The record followed here is PubChem BioAssay (EPA / NIEHS).

SMILES strings stand for the structures. Active and inactive are the calls of the source. The calls were made as follows: active = hit-call score of the fitted dose curve at least 0.9, where 1 is the maximum; inactive = score below 0.9.

Sequence of Transcription factor E2F1 (Homo sapiens) (Q01094 whole entry, looked up): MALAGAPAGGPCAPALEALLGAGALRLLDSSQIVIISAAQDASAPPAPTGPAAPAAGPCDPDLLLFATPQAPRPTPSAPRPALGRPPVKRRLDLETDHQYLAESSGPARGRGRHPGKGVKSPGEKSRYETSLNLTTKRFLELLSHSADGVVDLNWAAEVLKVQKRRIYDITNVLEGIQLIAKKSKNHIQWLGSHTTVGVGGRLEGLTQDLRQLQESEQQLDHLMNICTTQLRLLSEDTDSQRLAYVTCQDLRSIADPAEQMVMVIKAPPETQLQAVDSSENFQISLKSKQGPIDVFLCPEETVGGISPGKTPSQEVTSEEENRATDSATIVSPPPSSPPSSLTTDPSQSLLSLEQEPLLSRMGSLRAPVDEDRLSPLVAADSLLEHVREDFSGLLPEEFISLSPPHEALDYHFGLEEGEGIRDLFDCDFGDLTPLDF

For this test, the target named is Transcription factor E2F1 (Homo sapiens) (UniProt Q01094). Briefly: ATG_E2F_CIS: Attagene CIS-FACTORIAL HepG2 Assay for human E2F Transcription Factor 1 (AID 2282935). The settings on record: HepG2 Attagene cis-reporter, E2F reporter RNA transcripts; actives raise or lower the signal. The procedure:
ATG_CIS is a cell-based, multiplexed-readout assay that uses HepG2, a human liver cell line, with measurements taken at 24 hours after chemical dosing in a 24-well plate.ATG_E2F_CIS is one of 52 assay component(s) measured or calculated from the ATG_CIS assay. It is designed to make measurements of mRNA induction, a form of inducible reporter, as detected with fluorescence intensity signals by Reverse transcription polymerase chain reaction (RT-PCR) and Capillary electrophoresis technology.Data from the assay component ATG_E2F_CIS was analyzed into 1 assay endpoint. This assay endpoint, ATG_E2F_CIS, was analyzed with bidirectional fitting relative to DMSO as the negative control and baseline of activity. Using a type of inducible reporter, measures of mRNA for gain or loss-of-signal activity can be used to understand the reporter gene at the transcription factor-level as they relate to the gene E2F1. Furthermore, this assay endpoint can be referred to as a primary readout, because this assay has produced multiple assay endpoints where this one serves a reporter gene function. To generalize the intended target to other relatable targets, this assay endpoint is annotated to the dna binding intended target family, where the subfamily is E2F transcription factor.
Human liver HepG2 cells are transiently transfected with multiple reporter transcription units (MRTUs) in 6-well plates using FuGene 6 reagent (Roche; 3 ml FuGene/1 mg DNA). The MRTU constructs are regulated by a cis-regulating element (promoter). […] A major difference between the CIS and TRANS system is that in CIS activities of endogenous TFs are measured, whereas the TRANS assay evaluates changes in activities of exogenous, chimeric NR-Gal4 proteins. […] At the end of 24 hour incubation, total RNA was isolated using TriZol reagent (Invitrogen). The isolated RNA is then reverse-transcribed using oligo(dT) primer and Mo-MLV reverse transcriptase (Invitrogen) with DNAse I (Ambion) treatment for 30 min. The one-tenth of the produced cDNA was amplified by PCR using Taq DNA polymerase (Invitrogen) and two reporter sequence-specific primers. The PCR products were fluorescently labeled by primer extension with 6-arboxyfluorescein (6-FAM) 5'-labeled reporter sequence-specific primer (2 min at 95 C, 20 s at 68 C and 10 min at 72 C) and these products were digested with 5U of HpaI (New England Biolabs) for 2h at 37 C. The fragments were purified using Qiaquick PCR columns (Qiagen), analyzed on an ABI 3130xL genetic analyzer (Applied Biosystems) with peak positions identified by using a set of X-rhodamine (ROX)-labeled MapMarker1000 molecular weight standards (BioVentures). The raw capillary electrophoresis data was processed using Attagraph software (Attagene).
Turning to `CCCOc1ccc(S(=O)(=O)N2CCN(CC)CC2)cc1-c1nc2c(CC)n(Cc3ccccn3)nc2c(=O)[nH]1`, the result was inactive. `Nc1ccn([C@@H]2O[C@H](CO)[C@@H](O)[C@@H]2O)c(=O)n1`: the result was inactive. The same measure for `CC(C)CC(C)O` (stereo not given): “inactive”; for `FC(F)C(F)(F)COCC1CO1` (stereo not given): “inactive”.

As to `CCOc1ccc2[nH]cc(C(=O)NCc3ccccc3)c(=O)c2n1`, the compound was called inactive. On to `Cc1nc(-c2ccccn2)ncc1C(=O)Nn1cc(C)c2cc(F)ccc21`, for which the compound was classed as inactive.

Take `Cn1c(=O)c2[nH]cnc2n(C)c1=O`: the compound was classed as inactive.

For `c1ccc2cc3ccccc3cc2c1`, the call was inactive.

Consider `OC[C@H]1O[C@@](CO)(O[C@H]2O[C@H](CO)[C@@H](O)[C@H](O)[C@H]2O)[C@@H](O)[C@@H]1O`, for which the call was inactive. The same measure for `OCc1c[nH]c2ccccc12`: “inactive”; for `Cn1cc[nH]c1=S`: “inactive”; for `OCC(CO)(CO)CO`: “inactive”. The same measure for `CCOC(N)=O`: “inactive”. `FC(F)=C(F)C(F)(F)C(F)(F)C(F)(F)C(F)(F)C(F)(F)C(F)(F)F`: the result was inactive. The same measure for `O=C(O)CO`: “inactive”. The same measure for `O=S1(=O)CCCO1`: “inactive”; for `CC(C)c1nnc2ccc(-c3ocnc3-c3cc(F)ccc3F)cn12`: “inactive”; for `O=S(=O)(O)c1ccc(N=Nc2c(O)ccc3cc(S(=O)(=O)O)ccc23)cc1`: “inactive”. The same measure for `C=CCc1cc(S(=O)(=O)c2ccc(O)c(CC=C)c2)ccc1O`: “inactive”; for `O=C1CN(N=Cc2ccc([N+](=O)[O-])o2)C(=O)N1`: “inactive”.

In the case of `O=C(O)[C@H](O)[C@@H](O)C(=O)O`, the compound was called inactive. On to `C[C@@H](Oc1ccc(CNC(=O)c2cccnc2Oc2ccc3c(c2)OCO3)c(F)c1)C(=O)O`, for which the compound was called inactive.

Regarding `OC[C@H]1O[C@@H]2O[C@H]3[C@H](O)[C@@H](O)[C@@H](O[C@H]4[C@H](O)[C@@H](O)[C@@H](O[C@H]5[C@H](O)[C@@H](O)[C@@H](O[C@H]6[C@H](O)[C@@H](O)[C@@H](O[C@H]7[C@H](O)[C@@H](O)[C@@H](O[C@H]1[C@H](O)[C@H]2O)O[C@@H]7CO)O[C@@H]6CO)O[C@@H]5CO)O[C@@H]4CO)O[C@@H]3CO`, the call was inactive.

For `NC(N)=O`, the call was inactive. As to `NC(=O)NN=Cc1ccc([N+](=O)[O-])o1`, the compound was called inactive. The same measure for `CC(=O)c1ccccc1`: “inactive”. Turning to `COc1cc(C(C)C)c2c(c1)S(=O)(=O)N(COc1cc(=O)n3cccc(OCCN4CCCCC4)c3n1)C2=O`, the result was inactive. The same measure for `C[Si](C)(C)C(F)(F)C(F)(F)C(F)(F)F`: “inactive”.

For `O=C(O)c1cccc(C(=O)O)c1`, the compound was called inactive. The same measure for `CCCC(CCC)C(=O)O`: “inactive”; for `O=C(N[C@H](CO)[C@H](O)c1ccc([N+](=O)[O-])cc1)C(Cl)Cl`: “inactive”. The same measure for `OCc1ccccc1`: “inactive”.

In the case of `CCCCCCCCCC`, the call was inactive. The same measure for `C[C@]12C=CC(=O)C=C1CC[C@H]1[C@@H]3C[C@@H](O)[C@](O)(C(=O)CO)[C@@]3(C)C[C@H](O)[C@@]12F`: “inactive”. Turning to `NC(=O)N1c2ccccc2C=Cc2ccccc21`, the result was inactive. Regarding `CCCCC(CC)C(=O)OCCOCCOCCOC(=O)C(CC)CCCC` (stereo not given), the call was inactive. The same measure for `COCc1nnc(-c2ccc[n+]([O-])c2)n1-c1c(Cl)c(Cl)cc2[nH]c(=O)c(=O)[nH]c12`: “inactive”; for `CCCCCOC(C)=O`: “inactive”; for `c1ccc2c(c1)-c1cccc3c1c-2cc1ccccc13`: “inactive”. The same measure for `CC1(C)C(=O)N(Cl)C(=O)N1Cl`: “inactive”.
